Hits are enriched below; roughly 3.6% of the tested compounds scored in any of these assays.
FAS-TE inh = FAS thioesterase domain inhibitors, primary screen, biochemical, fluorescence intensity, uHTS. Fatty acid synthase (Homo sapiens), P49327. recombinant FAS-TE, OMFH fluorogenic substrate, fluorescence endpoint. inhibition, % at 15 µM. 0.67% of 360,000 active;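 active = compounds whose normalised, plate-corrected inhibition of enzyme fluorescence in the single-dose primary screen is 50% or more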;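 also: 0% = DMSO with enzyme and 100% = substrate without enzyme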
Myeloid diff 2 = induction of myeloid progenitor differentiation, primary screen, cell-based, flow cytometry, MLPCN library. ER-HoxA9 myeloid progenitors, lysozyme-GFP differentiation. calls only at 10 µM. 1% of 360,000 active;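 active = normalized GFP-positive differentiation at or above the plate's own cutoff, the solvent-only control mean plus 3 SD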;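 also: cells exposed to compound for four days before flow analysis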
CRFR2-BP antag = antagonists of CRF-BP/CRF-R2 complex, primary screen, cell-based, HEK293, calcium dye fluorescence, uHTS | inhibition, % at 11.8 µM | 0.59% of 350,000 active | CRF-induced calcium fluorescence;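 active = inhibition of the ligand-induced calcium signal above about 50% at the single tested concentration, limit read from the data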
NadD inh = inhibitors of S. aureus NadD, primary screen, biochemical, colorimetric, uHTS | purified NadD enzyme, colorimetric absorbance read-out | inhibition, % at 20 µM | 0.78% of 360,000 active | Nicotinate-nucleotide adenylyltransferase NadD (Staphylococcus aureus N315); in the data active = inhibition above about 26%
NRP1-CendR mod = modulators of CendR peptide binding to NRP-1, primary screen, biochemical, fluorescence polarization, uHTS; Neuropilin-1 (Homo sapiens), O14786; AID 602438, 2012; inhibition, % at 25 µM; FAM-RPARPAR peptide binding to NRP-1; 0.85% of 360,000 active;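 active = inhibition or corrected inhibition above about 18%, plus a signal ratio from 0.5 to 1.5, limit read from the data, passing the limit was not always enough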
NadD conf = inhibitors of S. aureus NadD, confirmation, biochemical, colorimetric, single concentration | 13% of 2,000 active | shares compounds with NadD inh | inhibition, % at 20 µM | purified S. aureus NadD, colorimetric enzyme assay; in the data active = inhibition mostly above about 42%, no sharp cut-off; inactive = mostly below about 42%
Starred values were filed as active, the others as inactive; i = inactive; ? = inconclusive; nt = not tested or not shown; + = active, no number.

SMILES | FAS-TE inh | Myeloid diff 2 | CRFR2-BP antag | NadD inh | NRP1-CendR mod | NadD conf
Nc1ccc(-c2cnc3ccccc3n2)cc1 | -7 | i | 6 | 1 | -9 | nt
COc1ccccc1CNC(=O)/C=C/c1ccc(Br)o1 | 2 | i | -1 | 32* | -12 | 30
O=C1C(=O)c2c(ccc3ccccc23)-c2ccccc21 | 0 | ? | 3 | 6 | 20 | nt
C=CCc1c(C)[nH]c(=S)c(C#N)c1C | 6 | i | -3 | 34* | -32 | 24
O=C1N(Cc2cccc(Cl)c2)C[C@@H]2C[C@@H](c3cccc4ncccc34)N3CCC[C@@]123 | 8 | i | -14 | 0 | -10 | nt
O=C(CSCc1ccc(F)cc1)Nc1ccc(N2CCOCC2)cc1N1CCOCC1 | 0 | i | 8 | -1 | -5 | nt
COc1cc(OC)cc(C(=O)Nc2cccc(C(C)=O)c2)c1 | -1 | i | 2 | 10 | -1 | nt
COc1ccc(Cn2c(SCc3ccc(C)cc3)nc3cc(OC)c(OC)cc3c2=N)cc1Cl | 31 | nt | -1 | 51* | -1 | 9
COc1ccc(CN(C)C(=O)COC(=O)c2ccc(-c3ccccc3)cc2)c(OC)c1OC | 28 | i | 4 | -10 | 7 | nt
CC(C)(C)c1ccc(C2CC2C(=O)N/N=C\c2cc3ccccc3nc2Cl)cc1 (stereo not given) | 16 | i | -17 | 36* | -8 | -1
COc1ccc(C2=NN(c3nc(-c4ccccc4)c(CC(=O)O)s3)C(c3ccco3)C2)cc1 (stereo not given) | 1 | i | 7 | 61* | -122 | 72*
COc1ccccc1NS(=O)(=O)c1cc(NC(=O)Nc2ccccc2)ccc1N1CCCCC1 | 21 | ? | -3 | 35* | -6 | 24
CC1(C(=O)NS(=O)(=O)Cc2cccc(Cl)c2)CCN1C(=O)CC1CCCC1 (stereo not given) | -2 | i | nt | 1 | -3 | nt
COc1ccc(N2CCN(C(=O)C3CCN(C(=O)c4ccc([N+](=O)[O-])cc4)CC3)CC2)cc1 | 0 | i | 13 | 1 | 16 | nt
O=C1NC[C@H](CCCCN2C[C@H](Cc3ccc(O)cc3)N(CCc3ccccc3)C(=O)C2=O)N(CCc2ccc(O)cc2)C1=O | -14 | i | nt | 7 | -6 | nt
Oc1ccc(C[C@H]2CN([C@@H](Cc3ccc(O)cc3)CN3CCC[C@@H]3CN3C(=S)NC[C@@H]3Cc3ccccc3)C(=S)N2CC2CCCCCC2)cc1 | -59 | i | nt | 47* | 9 | 27
CC1(C)CC(=O)C=C(NCC(=O)O)C1 | -12 | i | 1 | 3 | 19 | nt
Cc1ccc(C(=O)Nc2nc(-c3ccccn3)cs2)cc1S(=O)(=O)N1CCOCC1 | 20 | ? | 3 | 31* | -8 | 22
O=C(COC(=O)c1cc(-c2ccco2)nc2ccccc12)NCc1ccccc1 | 1 | i | 8 | 46* | -16 | 19
CCn1ccnc1CN1CCN(CC(C)C)C(CCO)C1 (stereo not given) | -3 | i | -10 | 1 | 7 | nt
Cc1cc(F)ccc1S(=O)(=O)Nc1ccccc1C(=O)Nc1ccccc1-c1nc2ccccc2[nH]1 | 39 | i | -43 | 33* | 1 | 0
Cc1nonc1NC(=O)CSc1nc2cc(Cl)ccc2c2c1CCCC2 | 12 | i | -24 | 30* | -45 | 12
O=c1[nH]c(NNC(=S)NCc2ccccc2)nc2c1C1(CCCCC1)Cc1ccccc1-2 | -5 | i | -37 | 37* | 0 | 53*
Cn1c(-c2ccc(C=O)s2)nc2c3ccccc3c3ccccc3c21 | -38 | i | -122 | 50* | -77 | 11
NC(Cc1ccc(C(F)(F)F)cc1)c1csc(NC(=O)Nc2ccccc2Oc2ccccc2)n1 (stereo not given) | -39 | + | nt | 34* | -3 | 9
SMILES | FAS-TE inh | Myeloid diff 2 | CRFR2-BP antag | NadD inh | NRP1-CendR mod | NadD conf
Oc1nc(Nc2ccc(Cl)cc2Cl)sc1/C=C1\C=Nc2ccccc21 | 22 | i | -19 | 42* | -56 | 0
COc1cccc(C(CCc2cc(OC)c(OC)c(OC)c2)NC(C)=O)c1 (stereo not given) | -4 | i | 2 | -6 | 8 | nt
COc1ccc(C(=O)OCC(=O)NC(=O)NCc2ccccc2)cc1[N+](=O)[O-] | 26 | i | -14 | 2 | 0 | nt
CCCCCC(=O)N1C[C@@H](n2cc(COC(=O)c3ccccc3)nn2)[C@H](O)C[C@@H]1c1ccc(OC)cc1 | 8 | i | -18 | -5 | 2 | nt
N#Cc1c(N)nc(N)nc1Nc1ccc(Br)cc1 | -4 | i | -20 | -6 | 1 | nt
CC(C)C[C@@H](CN1CCCC1CN1C(=S)NC[C@@H]1Cc1ccc(O)cc1)N1C[C@H](Cc2ccc(O)cc2)N(CC2CCCCC2)C1=S (stereo not given in full) | -52 | i | -13 | 54* | 8 | 30
O=C(Nc1ccc(Cl)c(Cl)c1)Nc1ccc(N2CCCC2)c(S(=O)(=O)Nc2ccccc2Cl)c1 | 28 | i | 4 | 31* | -21 | 36
Clc1ccc(C2=Nn3c(nnc3-c3n[nH]c4c3CCC4)SC2)cc1Cl | 18 | i | -26 | 30* | 10 | 40
C[C@]12c3[nH]c4cc(-c5ccco5)ccc4c3CCN1C(=O)[C@@H](CC(=O)NCC13CC4CC(CC(C4)C1)C3)C[C@@H]2C(=O)N1CCCCC1 | 38 | i | -4 | 50* | -19 | 13
COc1cc(C(=O)COC(=O)c2cnc(C)cn2)ccc1OC(F)F | -3 | i | -3 | 2 | 10 | nt
